Bioassay records: PubChem BioAssay, National Center for Advancing Translational Sciences (NCATS)
Compounds with a hit are over-represented: about 7.9% of the library has one in this group of screens.
HCMV inh = qHTS Assay for inhibitors of the human cytomegalovirus (HCMV); activity change, negative = inhibition, % at 57.5 µM; HFF cells, HCMV-luciferase reporter, 72 h; active compounds read low; AID 1259415, 2018; 410,000 compounds, 4.5% hits; in the data active means activity change below about -60%; inconclusive means no clear call, values can overlap the other calls; inactive means above about -39%
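Cell-based, HFFs, 1000 cells/well, 16 h 37C; cpds in DMSO + HCMV-luc, MOI 1 PFU/cell; 72 h 37C; OneGlo luminescence after 5 min RT; norm. to buffer vs Salinomycin 10uM.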
Marburg entry inh = qHTS for inhibitors of binding or entry into cells for Marburg Virus | Potency, µM (top dose mostly 37.8 µM), actives largely listed as inhibitors | 300,000 compounds, 1.8% hits | Marburg virus pseudotyped entry inhibition, cell reporter | AID 540276, 2011; calls by dose curve; tested in HEK293 cells
HCV inh = qHTS Assay for Inhibitors of Hepatitis C Virus (HCV); Huh7.5.1 HCVcc-Cre infection, luciferase reporter, 44 h; 340,000 compounds, 3.4% hits; AID 651820, 2012; Potency, µM (top dose mostly 41.8 µM), actives largely listed as inhibitors; active means well fitted inhibition curve with a large enough effect; inconclusive means small, poorly fitted or top-dose-only effect, or another doubt; inactive means no such curve, though single readings can be large or run the other way
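Luciferase read-out (15 sec integration) after a 15 min room-temperature substrate step quantifies HCVcc-Cre infection. Cells, 1,000 per well, had compound added 4 h post-plating, then virus at ~0.5 moi, and were cultured 44 h.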
Lassa entry inh = qHTS for Inhibitors of binding or entry into cells for Lassa Virus; Lassa virus pseudotype entry inhibition, cell reporter; Potency, µM (titrated, usually from 37.9 µM), most hits filed as inhibitors; 300,000 compounds, 1.2% hits; AID 540256, 2011; calls by dose curve; tested in HEK293 cells; further: nearly all actives have a fitted effect of over 50% in size
FMDV antiviral = High Throughput Screening for Foot and Mouth Disease Virus Antivirals; Potency, µM (top dose mostly 57.9 µM), actives largely listed as inhibitors; 410,000 compounds, 1.2% hits; FMDV antiviral cell-based qHTS; AID 1159524, 2015; calls by dose curve; tested in HEK293T cells; further: read-out not given here; nearly all actives have a fitted effect of over 45% in size
Large screens that a line does not name were inactive.

COc1ccc(C2=NN(C(=O)c3ccc(Cl)c([N+](=O)[O-])c3)C(c3ccccc3)C2)cc1 (stereo not given)	Marburg entry inh inconclusive, HCV inh inconclusive, Lassa entry inh inconclusive
COC(=O)c1c(NC(=O)CSc2ncnc3ccccc23)sc(C)c1C	HCV inh 17.8µM, Lassa entry inh inconclusive
Cn1c(O)c(/C=C2\C=c3ccccc3=NC2=O)c(=O)n(C)c1=O	none (no result: Marburg entry inh, Lassa entry inh)
C=CCn1c(C)cc(C(=O)COc2ccc(N(C)S(=O)(=O)c3ccc(NC(C)=O)cc3)cc2)c1C	HCV inh 8.9µM, FMDV antiviral inconclusive (no result: Marburg entry inh, Lassa entry inh)
O=C1C2=C(Nc3ccccc3SC2c2ccccc2C(F)(F)F)c2ccccc21 (stereo not given)	HCMV inh -93.6, Marburg entry inh inconclusive (no result: HCV inh)
Cc1cccc2c(N3CCCC3)nc(CNS(=O)(=O)c3ccccc3Cl)nc12	none (no result: HCMV inh, Marburg entry inh, HCV inh, Lassa entry inh)
Cc1ccc(-c2nc(S(=O)(=O)c3ccc(C)cc3)c(SCC(=O)Nc3ccc(F)cc3)o2)cc1	Lassa entry inh inconclusive (no result: HCV inh)
O=C(CSc1nc2c([nH]c3ccccc32)c(=O)n1-c1cccc(Cl)c1)NCc1ccccc1	HCMV inh inconclusive, Lassa entry inh inconclusive (no result: Marburg entry inh, HCV inh)
CC1CCCN(CC(O)COC(c2ccccc2)c2ccccc2)C1 (stereo not given)	Marburg entry inh 3.98µM, HCV inh inconclusive, Lassa entry inh inconclusive
O=C(Nc1ccc(Cl)cc1)Nc1csc([N+](=O)[O-])c1	HCMV inh -103.4, Marburg entry inh inconclusive, HCV inh inconclusive, Lassa entry inh inconclusive
COc1ccc(-c2noc(CNC(=O)c3ccco3)n2)cc1	none (no result: HCV inh)
CC(C)CC(COCc1ccc(F)cc1)N1CCN(C(=O)c2cccc(C(F)(F)F)c2)CCC1=O (stereo not given)	Marburg entry inh inconclusive, Lassa entry inh 20.6µM
CCOC(=O)C1C(=O)C=C(c2ccc([N+](=O)[O-])cc2)CC1c1ccccc1 (stereo not given)	Marburg entry inh inconclusive, HCV inh inconclusive, Lassa entry inh inconclusive, FMDV antiviral inconclusive
CCS(=O)(=O)c1ccc2oc(SCC(=O)NCCc3ccc(F)cc3)nc2c1	HCMV inh inconclusive, FMDV antiviral inconclusive
COc1cc(C#Cc2c(-c3cncn3C)n(C)c3ccc(-c4cnc(N5CCOCC5)nc4)cc23)cc(OC)c1	none (no result: Marburg entry inh, Lassa entry inh)
O=[N+]([O-])c1ccc(S(=O)(=O)N2CCN(Cc3c[nH]c4ccccc34)CC2)cc1	HCV inh 22.4µM
CN1CCN(c2ccc(-c3nc(-c4ccccc4)no3)cc2[N+](=O)[O-])CC1	HCMV inh -99, Lassa entry inh inconclusive (no result: HCV inh)
CCSc1oc(-c2ccc(F)cc2)nc1S(=O)(=O)c1ccc(C)cc1	HCMV inh -65 (no result: HCV inh)
CC(NC(=O)c1ccco1)C(c1cccs1)N1CCN(c2ccc(F)cc2)CC1 (stereo not given)	HCMV inh inconclusive, Marburg entry inh inconclusive, HCV inh 10µM, Lassa entry inh inconclusive (no result: FMDV antiviral)
COc1ccc(N2CCN(C(CNS(=O)(=O)c3cc(F)ccc3F)c3cccnc3)CC2)cc1 (stereo not given)	HCMV inh -106.6
COc1ccccc1NC(=O)N1CC(=O)N2[C@H](CO)[C@@H](c3ccc(Br)cc3)[C@H]2C1	none (no result: Marburg entry inh, HCV inh, Lassa entry inh, FMDV antiviral)
O=C(NCCc1ccccc1)c1ccccc1Cl	Marburg entry inh 11µM, Lassa entry inh inconclusive
O=C(Nc1ccccc1)c1cccc(N2CCCS2(=O)=O)c1	none (no result: Marburg entry inh, HCV inh)
Cc1ccc(N2CC(C(=O)NC3CC3)CC2=O)cc1 (stereo not given)	none
CC[C@]12c3[nH]c4ccc(Cl)cc4c3CCN1C(=O)[C@@H](CC(=O)NCc1ccco1)C[C@@H]2C(=O)N1CCN(C(=O)C2CC2)CC1	none (no result: Marburg entry inh, Lassa entry inh)
N#CC1=C(N)OC2=C(CC/C2=C\c2ccccc2)C1c1ccccc1 (stereo not given)	Marburg entry inh inconclusive, FMDV antiviral 18µM
CCN(CC)S(=O)(=O)c1ccc2oc(SCc3ccc(F)cc3)nc2c1	HCMV inh inconclusive, Marburg entry inh inconclusive, HCV inh inconclusive, Lassa entry inh 11.2µM, FMDV antiviral inconclusive
O=C(CSc1ccncc1)NCC1Cc2cccc(-c3cncnc3)c2O1 (stereo not given)	none (no result: HCMV inh, Marburg entry inh, HCV inh, Lassa entry inh)
CC1CCCN(c2c([N+](=O)[O-])cc(C(=O)O)cc2[N+](=O)[O-])C1 (stereo not given)	HCMV inh -101 (no result: Marburg entry inh, Lassa entry inh)
COC(=O)NCC(c1ccco1)N1CCN(c2ccc(F)cc2)CC1 (stereo not given)	none
O=C(NCC(c1ccco1)N1CCN(c2ccccc2F)CC1)c1cccs1 (stereo not given)	Marburg entry inh inconclusive (no result: HCMV inh)
CC1(C)CC(=O)C=C(N2CCNCC2)C1	none
CCN(CC)S(=O)(=O)c1cccc(C(=O)N/N=C/c2ccc([N+](=O)[O-])o2)c1	HCMV inh -61, Marburg entry inh inconclusive, HCV inh inconclusive, Lassa entry inh inconclusive, FMDV antiviral inconclusive
CC(C)c1ccc(N(CC(=O)O)S(=O)(=O)c2ccc3[nH]c(=O)c(=O)[nH]c3c2)cc1	none (no result: Marburg entry inh, HCV inh)
CN(CC(=O)Nc1ccc(F)c(F)c1F)C(=O)c1cc(-c2ccncc2)nc2ccccc12	Marburg entry inh inconclusive, HCV inh inconclusive
Cc1cc(CNCc2cn(C)nc2-c2ccc(Oc3ccccc3)cc2)on1	HCMV inh -67.8, HCV inh inconclusive, Lassa entry inh inconclusive, FMDV antiviral inconclusive
COc1ccc(CNc2nn3c(-c4cccc(C(=O)N(C)C)c4)cnc3s2)cc1	HCMV inh -66.4 (no result: Marburg entry inh, HCV inh, Lassa entry inh)
Cc1cccc(/C=C2/Sc3ccc(C(=O)N4CCOCC4)cc3NC2=O)c1	HCMV inh -75 (no result: Marburg entry inh, Lassa entry inh)
O=C(NCCNC(=O)c1cccnc1)c1cccnc1	none (no result: HCMV inh, Marburg entry inh, HCV inh, Lassa entry inh)
Cc1ccc(Nc2nc3nonc3nc2Nc2cccc(C(F)(F)F)c2)cc1Cl	HCMV inh -100, Marburg entry inh inconclusive, Lassa entry inh inconclusive, FMDV antiviral inconclusive (no result: HCV inh)
O=S(=O)(NCc1ccncc1)c1ccc(S(=O)(=O)NCC2CCCO2)cc1 (stereo not given)	Marburg entry inh inconclusive, HCV inh 12.6µM, Lassa entry inh inconclusive (no result: FMDV antiviral)
CN(c1cccnc1)c1ncnc2[nH]ncc12	none
Cc1ccccc1C(=O)Nc1nc2c(s1)CC(C(C)(C)C)CC2 (stereo not given)	HCMV inh -66, Lassa entry inh inconclusive (no result: HCV inh)
CC[C@@]12C=C(C=Cc3ccccc3)[C@](CC)(C1)[C@H](c1ccccc1)CC2=O	none (no result: HCMV inh, HCV inh, Lassa entry inh, FMDV antiviral)
CC(NC(=O)c1ccco1)c1nnc2n1CCN(Cc1cccc(Cl)c1)CC2 (stereo not given)	none (no result: HCMV inh, Marburg entry inh, HCV inh, Lassa entry inh)
CCC(C(=O)Nc1ccccc1OC)n1nc(C)c2sc3ccccc3c2c1=O (stereo not given)	none (no result: HCV inh)
O=C(O)Cc1ccc(NC(=O)c2ccc3c(c2)C(=O)N(CC2CCCO2)C3=O)cc1 (stereo not given)	none (no result: HCV inh)
COC(=O)Cn1c(=NC(=O)c2ccc3c(c2)OCCO3)sc2ccccc21	none (no result: Marburg entry inh, HCV inh)
